# Read-outs that look alike come from different tables or passages of the source.
# Legend:
# Design in all cases: species or system human, MV4-11 + K-562 + COLO205 + SK-N-BE2 + OVCAR-8
# ERN1 = conditions: read-out: apparent Kd, compound concentrations: 100 nM and 1000 nM (sheet 'Samples'), n = 1
# ATM = conditions: read-out: apparent Kd, n = 1
# IKBKE = conditions: read-out: apparent Kd, compound concentrations: 100 nM and 1000 nM (sheet 'Samples'), n = 1
# MELK = conditions: read-out: apparent Kd, n = 1
# MYLK3 = conditions: read-out: apparent Kd; compound concentrations:100 nM and 1000 nM (sheet 'Samples'); n = 1
# MAP3K1 = conditions: read-out: apparent Kd; compound concentrations:100 nM and 1000 nM (sheet 'Samples'); n = 1
# FER = conditions: read-out: apparent Kd, n = 1
# PAK4 = conditions: read-out: apparent Kd; compound concentrations:100 nM and 1000 nM (sheet 'Samples'); n = 1
# RPS6KA6 = conditions: read-out: apparent Kd, n = 1
# MAP4K2 = conditions: read-out: apparent Kd, n = 1
# ULK1 = conditions: read-out: apparent Kd; compound concentrations:100 nM and 1000 nM (sheet 'Samples'); n = 1
# MAP4K1 = conditions: read-out: apparent Kd, compound concentrations: 100 nM and 1000 nM (sheet 'Samples'), n = 1
# ICK = conditions: read-out: apparent Kd, n = 1
# PIK3C3 = conditions: read-out: apparent Kd; compound concentrations:100 nM and 1000 nM (sheet 'Samples'); n = 1
# PIP4K2C = conditions: read-out: apparent Kd; compound concentrations:100 nM and 1000 nM (sheet 'Samples'); n = 1
# ULK3 = conditions: read-out: apparent Kd, n = 1
# ERN2 = conditions: read-out: apparent Kd, n = 1
# PRKX;PRKY = conditions: read-out: apparent Kd; compound concentrations: 100 nM and 1000 nM (sheet 'Samples'), CATDS: 3.2948163641369002E-2; n = 1
# GRK6 = conditions: read-out: apparent Kd; compound concentrations:100 nM and 1000 nM (sheet 'Samples'); n = 1
# VDAC3 = conditions: read-out: apparent Kd, n = 1
# [1] = compound concentrations:100 nM and 1000 nM (sheet 'Samples')
structure (smiles),measurement,setting,value
CC(=O)N1CCN(c2ccc(Nc3nccc(-c4sc(C(C)C)nc4-c4cccc(NS(=O)(=O)c5cccc(Cl)c5)c4)n3)cn2)CC1 [GSK1660437A],potency estimated from few doses,ERN1; CATDS: 3.4539361157079097E-2,2420 nM
O=S(=O)(CCOCc1ccc(-c2ccc3ncnc(Nc4ccc(OCc5cccc(F)c5)c(Cl)c4)c3c2)o1)c1ccccc1 [GW615311X],potency estimated from few doses,"ATM; compound concentrations: 100 nM and 1000 nM (sheet 'Samples'), CATDS: 0.104410485471121",179 nM
same,potency estimated from few doses,IKBKE; CATDS: 3.0296968888376598E-2,1150 nM
COc1cc(/C=N/Nc2ncnc3[nH]ncc23)ccc1O [GW578748X],potency estimated from few doses,MELK; [1],2390 nM
same,potency estimated from few doses,MYLK3,2040 nM
Cn1cc(-c2ccc3c(c2)CCN3C(=O)Cc2cc(F)cc(C(F)(F)F)c2)c2c(N)ncnc21 [GSK2635225A],potency estimated from few doses,IKBKE; CATDS: 0.14106315772238301,1220 nM
CC(C)c1nc(-c2cccc(NS(=O)(=O)c3c(F)cccc3F)c2)c(-c2ccnc(Nc3ccc(N4CCOCC4)nc3)n2)s1.Cl [GSK1723980B],potency estimated from few doses,ERN1; CATDS: 1.53606700454439E-2,1320 nM
COc1cc2ncn(-c3cc(OCc4cccs4)c(C(N)=O)s3)c2cc1OC [GSK312948A],potency estimated from few doses,MAP3K1,1470 nM
CNc1nccc(-c2c(-c3ccc(F)cc3)ncn2C2CCN(C)CC2)n1 [SB-222903],potency estimated from few doses,ATM; [1],80.7 nM
COc1cc2ncn(-c3cc(OCCCc4ccccc4)c(C(N)=O)s3)c2cc1OC [GSK205189A],potency estimated from few doses,FER; [1],55.1 nM
same,potency estimated from few doses,PAK4,1350 nM
same,potency estimated from few doses,RPS6KA6; [1],907 nM
Nc1ncc(-c2cn[nH]c2)c2scc(-c3ccc4c(c3)CCN4C(=O)Cc3ccccc3)c12 [GSK2593067A],potency estimated from few doses,"MAP4K2; compound concentrations: 100 nM and 1000 nM (sheet 'Samples'), CATDS: 0.15564611372576101",200 nM
CN(C)Cc1ccc(-c2ccc3c(Nc4ccc(Oc5ccccn5)cc4)ccnc3c2)o1 [GW567148X],potency estimated from few doses,"FER; compound concentrations: 100 nM and 1000 nM (sheet 'Samples'), CATDS: 2.46743192274099E-2",568 nM
same,potency estimated from few doses,"RPS6KA6; compound concentrations: 100 nM and 1000 nM (sheet 'Samples'), CATDS: 2.11191304038983E-2",847 nM
Fc1ccc(-c2c(-c3ccncc3)[nH]c3nccnc23)cc1 [RO1155697-000],potency estimated from few doses,ULK1,1520 nM
CN1CCN(Cc2ccc(NC(=O)Nc3ccc(N(C)c4ccnc(Nc5ccc(CS(C)(=O)=O)cc5)n4)cc3)cc2)CC1.Cl [GW827654A],potency estimated from few doses,MAP4K1; CATDS: 4.9471634979456398E-2,557 nM
N#Cc1cccc(Nc2nccc(-c3cnn4ncccc34)n2)c1 [GW778894X],potency estimated from few doses,ICK; [1],1.67 nM
same,potency estimated from few doses,PIK3C3,994 nM
same,potency estimated from few doses,PIP4K2C,113 nM
CNC(=O)c1ccccc1Nc1nc(Nc2cccc(CS(C)(=O)=O)c2)ncc1C.O=CO [GSK1520489A],potency estimated from few doses,IKBKE; CATDS: 1.0336564492146301E-2,1110 nM
same,potency estimated from few doses,MAP4K1; CATDS: 1.32778170160273E-2,423 nM
same,potency estimated from few doses,"MELK; compound concentrations: 100 nM and 1000 nM (sheet 'Samples'), CATDS: 9.6320632964756892E-3",1610 nM
same,potency estimated from few doses,"ULK3; compound concentrations: 100 nM and 1000 nM (sheet 'Samples'), CATDS: 1.2201291111952599E-2",563 nM
CC(C)c1nc(-c2cccc(NS(=O)(=O)c3c(F)cccc3F)c2F)c(-c2ccnc(Nc3ccc(N4CCOCC4)nc3)n2)s1 [GSK2008607A],potency estimated from few doses,ERN1; CATDS: 1.9066828422081999E-2,1650 nM
same,potency estimated from few doses,"ERN2; compound concentrations: 100 nM and 1000 nM (sheet 'Samples'), CATDS: 2.27822446193667E-2",926 nM
Nc1nc(N)c2nc(-c3ccccc3)[nH]c2n1 [SKF-12778],potency estimated from few doses,ULK3; [1],1140 nM
CC(C)c1nc(-c2ccc(F)c(NS(=O)(=O)c3c(F)cccc3F)c2)c(-c2ccnc(Nc3ccc(N4CCOCC4)nc3)n2)s1 [GSK1804250A],potency estimated from few doses,ERN2; [1],1120 nM
COc1ccc(C2=C(c3cn(C)c4ccccc34)C(=O)NC2=O)cc1OC [RO3206363-000],potency estimated from few doses,PRKX;PRKY,1620 nM
Cc1ccc(-n2nc(C(C)(C)C)cc2NC(=O)Nc2ccc(OCCN3CCOCC3)cc2)cc1 [BIRB0876BS],potency estimated from few doses,GRK6,2170 nM
COc1cc2ncn(-c3cc(OCc4sccc4Cl)c(C(N)=O)s3)c2cc1OC [GSK448459A],potency estimated from few doses,MAP3K1,511 nM
same,potency estimated from few doses,MAP4K2; [1],827 nM
Cn1cc(C2=C(c3ccccc3[N+](=O)[O-])C(=O)NC2=O)c2ccccc21 [RO0317753-000],potency estimated from few doses,"ICK; compound concentrations: 100 nM and 1000 nM (sheet 'Samples'), CATDS: 0.27950775870472",32.3 nM
COc1cc(F)c(F)c(F)c1C(=O)c1cnc(NC2CCN(S(C)(=O)=O)CC2)nc1N [RO4600703-000],potency estimated from few doses,ICK; [1],246 nM
COc1cc2ncn(-c3cc(O[C@H](C)c4ccccc4Cl)c(C(N)=O)s3)c2cc1OC [GSK237701A],potency estimated from few doses,MAP3K1,398 nM
Clc1ccc(-c2nn3ncccc3c2-c2ccnc(Nc3ccccc3)n2)cc1 [GW829055X],potency estimated from few doses,"VDAC3; compound concentrations: 100 nM and 1000 nM (sheet 'Samples'), CATDS: 4.3121960870331599E-2",997 nM
Fc1ccc(-c2ncn(C3CCNCC3)c2-c2ccnc(Oc3ccc4c(c3)OCO4)n2)cc1 [SB-250715],potency estimated from few doses,VDAC3; [1],834 nM
NC(=O)c1cccnc1COc1cc(-c2ccc(N3CCOCC3)nc2)cc2ncccc12 [BI01125081],potency estimated from few doses,GRK6,1700 nM
same,potency estimated from few doses,PIK3C3,1260 nM

# — article PMC11062922 (Nature Chemical Biology, 2023)
